A selection: hits, their analogues and other compounds. The true share with any hit is near 8.2%.
KB-V1 cytotox: qHTS assay for MDR1-selective chemotherapeutics: Primary screen using the drug-selected MDR subline cells KB-V1 | Potency, µM (top dose mostly 46.1 µM), most hits filed as cytotoxic | 3.4% of 400,000 active | KB-V1 MDR cells viability, CellTiter-Glo, 72 h | AID 1347076, 2019; further: on the % scale 0 is the no-effect control and ±100 the full control effect; nearly all actives have a fitted effect of over 60% in size
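Luminescent ATP read-out (CellTiter-Glo, 10 min) measures survival of drug-selected KB-V1 MDR cells after 72 h, 37 degrees C compound exposure. Medium: phenol-red-free DMEM, 10% FBS. Values from fitted concentration-response curves.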
KB-3-1 tox: qHTS assay for MDR1-selective chemotherapeutics: Primary screen using the parental adenocarcinoma cell KB-3-1. KB-3-1 viability, CellTiter-Glo ATP luminescence, 72 h. Potency, µM (series often up to 46.1 µM), actives largely listed as cytotoxic. 1.4% of 400,000 active. AID 1347075, 2019; further: on the % scale 0 is the no-effect control and ±100 the full control effect; nearly all actives have a fitted effect of over 60% in size
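KB-3-1 cells, DMEM (no phenol red) + 10% FBS; compound by pin transfer, 72 h, 37 °C. Readout: CellTiter-Glo luminescence after 10 min. Data normalized, curve-fitted.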
ELG1 repair inh: qHTS screen for small molecules that inhibit ELG1-dependent DNA repair in human embryonic kidney (HEK293T) cells expressing luciferase-tagged ELG1. HEK293T ELG1-luciferase reporter, luminescence, 16 h; DNA damage induced by 5-fluorouridine. Potency, µM (top dose mostly 46.1 µM), for inactives: at the top dose activity change, negative = inhibition, actives largely listed as inhibitors. 2.3% of 330,000 active; further: on the % scale 0 is the no-effect control and ±100 the full control effect; nearly all actives have a fitted effect of over 55% in size
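Overnight (16 hr) co-exposure of 2,000 cells/well to 5-fluorouridine and compound at 37 °C preceded detection. Luciferase was quantified via ONE-Glo luminescence; loss of signal denotes inhibition.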
SW480 rereplic: A quantitative high throughput screen for small molecules that induce DNA re-replication in SW480 colon adenocarcinoma cells; Potency, µM (doses to about 46.1 µM), for inactives: at the top dose re-replication activation, most hits filed as activators; 1.8% of 340,000 active; SW480 DNA re-replication, Hoechst DNA content imaging, 48 h; AID 624297, 2012; further: % of control where 0% means no effect; nearly all actives have a fitted effect of over 55% in size
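Image-based read-out: total Hoechst fluorescence of nuclei (405 nm excitation, 500-530 nm emission), with hits raising the fraction of high-intensity nuclei. SW480 colon cells incubated 48 hr with compounds at 37 C.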
MCF10A rereplic: A quantitative high throughput screen for small molecules that induce DNA re-replication in MCF 10a normal breast cells | MCF 10A DNA re-replication, Hoechst nuclear intensity, 48 h | Potency, µM (titrated, usually from 46.1 µM), without a hit: at the highest dose activity, positive = re-replication, most hits filed as activators | 2.9% of 350,000 active | AID 624296, 2012; further: % of control where 0% means no effect; nearly all actives have a fitted effect of over 50% in size
The depositor's hits bear a star; i = inactive; ? = inconclusive; . = no result shown; [ ] = remark or other dose. The call rests on the fitted dose curve; in most records, active means well fitted curve in the direction sought with a large enough effect; inconclusive means small, poorly fitted or top-dose-only effect, or another doubt; inactive means no such curve, though single readings can be large; an effect the other way counts as inactive or inconclusive. Potency means the concentration at half of the fitted maximal effect.

SMILES | KB-V1 cytotox | KB-3-1 tox | ELG1 repair inh | SW480 rereplic | MCF10A rereplic
Cc1ccc(NC(=O)c2ccc(S(=O)(=O)NCc3ccco3)cc2)nc1 | ? | 20.6µM* | ? | 20.6µM* | ?
CC(C)C[C@H](NC(=O)c1[nH]cnc1C(=O)Nc1ccc(Cl)cc1)C(=O)OC(C)(C)C | ? | ? | ? | ? | 2.4%
Cc1ccc(S(=O)(=O)N(Cc2cc3cc4c(cc3[nH]c2=O)OCCO4)CC2CCCO2)cc1 (centres undefined) | i | i | -2.7% | -4.3% | 2.5%
COc1ccccc1C1C2=C(CC(C)(C)CC2=O)N(CC(=O)O)C2=C1C(=O)CC(C)(C)C2 | i | i | -1.9% | -32.8% | 20.6µM*
c1ccc(Cn2sc(=Nc3ccccc3)nc2-c2ccccc2)cc1 | i | ? | . | . | .
CC(=O)Nc1nnc(SCC(=O)N2CCCc3ccccc32)s1 | i | i | 1.3% | -10.5% | 1.84µM*
O=C(Nc1ccc2ccccc2c1)c1cccc2ccccc12 | i | i | . | 0.7% | 15.1%
COc1ccc(NC(=O)CSC2=Nc3ccccc3C3=NC(CCC(=O)NC4CCCCC4)C(=O)N23)cc1Cl (centres undefined) | i | i | . | . | .
Cc1ccc(NS(=O)(=O)c2ccc(Cl)s2)nc1 | ? | i | -0.3% | -1.0% | 8.8%
Cc1c(C(=O)NCc2ccccc2Cl)sc2ncnc(N(C)C3CCCCC3)c12 | ? | 20.6µM* | . | . | .
O=C(CCc1ccc(S(=O)(=O)NCc2ccccc2)cc1)NCc1ccco1 | 20.6µM* | i | -18.4% | -192.5% | -5.1%
CCOC(=O)C1=C(CSc2nc3ccccc3s2)NC(=O)NC1c1ccc(OC)cc1 (centres undefined) | 16.4µM* | ? | ? | -2.4% | 5.4%
COc1ccccc1N1CCN(Cc2cc(Br)c(O)c3ncccc23)CC1 | ? | ? | ? | 5.17µM* | ?
COc1ccc(C(CCN2CCCCC2)c2c(OC)cc(OC)c3c(-c4ccccc4)cc(=O)oc23)cc1 (centres undefined) | i | ? | -5.2% | 1.64µM* | ?
CCOC(=O)[C@]12CCC=C1N(CCC1=CCCCC1)C(=O)[C@H](CC(=O)NCc1ccccc1)C2 | i | i | . | . | .
COc1ccccc1NS(=O)(=O)c1cc(NC(=S)Nc2cc(C)cc(C)c2)ccc1Cl | 14.6µM* | ? | ? | 8.5% | 5.5%
CNc1cccnc1C=NNC(N)=S | ? | ? | . | 0.92µM* | 28.1%
NC(=O)c1nn(CC(=O)Nc2cccc(S(=O)(=O)N3CCCC3)c2)c(=O)c2ccccc12 | i | i | -17.0% | -9.0% | 0.2%
COc1ccc(-c2cc3cc(OC)c(OC)cc3cn2)cc1 | i | ? | ? | -0.3% | ?
CC1CN(c2nc3ccccc3nc2SCC(=O)Nc2ccc(F)cc2)CC(C)O1 (centres undefined) | i | ? | 16.4µM* | -2.1% | 16.6%
CCOc1ccc(NC(=O)CC2C(=O)N(c3ccc(C)cc3)C(=O)N2Cc2ccc(OC)cc2)cc1 (centres undefined) | i | i | . | . | .
COc1ccc(C2=NOC(C(=O)N3CCCc4ccccc43)C2)cc1 (centres undefined) | 13µM* | i | 13.6% | -2.6% | ?
O=c1c2c3c(sc2nc(NCCO)n1CCc1ccccc1)CCCCC3 | ? | ? | ? | ? | 4.61µM*
CCNC(=S)N(Cc1ccccc1)Cc1nc2ccccc2c(=O)[nH]1 | 20.6µM* | i | -9.1% | -38.4% | -0.6%
Cc1ccc(OCCn2c(Br)nc3c2c(=O)n(C)c(=O)n3C)cc1 | ? | 20.6µM* | 5.17µM* | -4.7% | -4.1%
SMILES | KB-V1 cytotox | KB-3-1 tox | ELG1 repair inh | SW480 rereplic | MCF10A rereplic
COc1ccc(CCCc2nnc(SCC(=O)Nc3ccc(C)cc3C)o2)cc1 | i | i | . | . | .
CCOc1ccc(OCC)c(NC(=O)C2CCCN(C(=O)c3ccc(Cl)cc3)C2)c1 (centres undefined) | 7.31µM* | i | -23.7% | -1.5% | 4.7%
CCN(CC)C1Oc2cc3c(cc2C(c2cc(OC)c(OC)c(OC)c2)C1C)OCO3 (centres undefined) | ? | 1.16µM* | . | ? | 1.46µM*
CC(=O)N1c2ccc(S(=O)(=O)NCCC(=O)Nc3ccc(Br)c(C)c3)cc2CC1C (centres undefined) | i | ? | . | . | .
CC1=CC(C)(C)N2C(=O)C3(SCC(=O)N3c3ccc(F)cc3)c3cc(C)cc1c32 (centres undefined) | 16.4µM* | ? | 0.0% | 13.0% | 8.1%
CC(C)Sc1nc2ccccc2n1CC(=O)NCc1ccc2c(c1)OCO2 | 14.6µM* | i | ? | 0.3% | 16.5%
O=C(c1ccco1)N1CCN(c2ncnc3c2cnn3-c2ccccc2)CC1 | i | ? | -11.4% | -7.0% | ?
O=C(Nc1cccc(-c2nnc(-c3ccccc3)o2)c1)C1CC1 | 10.3µM* | i | ? | 0.3% | -4.0%
O=C1NC(c2ccccc2)=C(c2ccccc2)C1=O | i | i | 1.1% | -5.7% | -3.8%
O[C@@H]1CN(Cc2cccs2)[C@@H](c2ccccc2)C[C@H]1n1cc(-c2ccc(F)cc2)nn1 | i | ? | . | . | .
COc1cccc(Cn2c(NCC(C)C)nc3c2c(=O)n(C)c(=O)n3C)c1 | 3.26µM* | i | -18.4% | -5.9% | ?
CCNc1ccc(S(=O)(=O)N(C)C)cc1NCC(=O)Nc1ccccc1F | i | i | -26.2% | -11.3% | -0.4%
CC(C)Cn1c(N)c(C(=O)COC(=O)c2ccc(Br)cc2)c(=O)n(C)c1=O | i | 14.6µM* | 20.6µM* | 1.4% | 4.2%
CCOC(=O)c1cc(C(C)=O)n2ccccc12 | i | i | 24.3% | -10.9% | 26.3%
O=C(O)c1ccc(NC(=O)c2cccc(S(=O)(=O)Nc3ccc(C(=O)O)cc3)c2)cc1 | i | i | 3.5% | -57.8% | -10.2%
O=C(C[C@H]1CC[C@@H](NC(=O)Cc2cccnc2)[C@@H](CO)O1)NCc1ccc2c(c1)OCO2 | i | i | . | . | .
CCN(C(=O)COC(=O)CCCOc1ccc(Cl)cc1C)c1c(N)n(Cc2ccccc2)c(=O)[nH]c1=O | i | i | . | 1.6% | ?
COc1cc2c(NC3CCN(C)CC3)nc(N3CCCN(C)CC3)nc2cc1OCCCC(C)C | i | ? | . | . | .
